Assays:
Test in all cases: DAPPL (digital affinity profiling via proximity ligation, sequencing); 10 mM Tris-HCl pH 7.5, 50 mM NaCl, 1 mM DTT, 4% glycerol, room temperature, 30 min; GST-TFs on glutathione beads, 16-mer random dsDNA library, 0.1% formaldehyde crosslink after washing; high values mean tight binding
FLI1 = biological target: T1, FLI1 (Homo sapiens, UniProt Q01543 1-452); settings: protein: recombinant; tags: N-terminal GST; dsDNA, one strand shown
T1 sequence: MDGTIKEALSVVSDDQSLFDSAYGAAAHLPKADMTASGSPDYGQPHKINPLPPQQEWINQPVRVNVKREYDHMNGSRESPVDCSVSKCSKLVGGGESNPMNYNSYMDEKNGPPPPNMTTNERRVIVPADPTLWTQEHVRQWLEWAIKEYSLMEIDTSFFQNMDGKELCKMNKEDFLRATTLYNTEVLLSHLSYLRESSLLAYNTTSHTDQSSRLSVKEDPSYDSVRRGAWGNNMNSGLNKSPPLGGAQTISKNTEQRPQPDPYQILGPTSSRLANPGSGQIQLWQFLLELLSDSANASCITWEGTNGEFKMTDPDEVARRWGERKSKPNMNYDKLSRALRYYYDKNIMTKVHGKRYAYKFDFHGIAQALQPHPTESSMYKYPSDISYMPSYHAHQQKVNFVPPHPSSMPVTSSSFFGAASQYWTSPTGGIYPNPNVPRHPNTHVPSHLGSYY
Outline: (§1)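 Pools were built from human transcription factors expressed in yeast as GST fusions, captured on glutathione beads and DNA-barcoded, along with a tag-only sample. Incubation with 200 nmole of a 16-mer random double-stranded DNA library lasted 30 min at room temperature in Tris/NaCl/DTT/glycerol buffer, and was followed by washing, 0.1% formaldehyde crosslinking, proximity ligation, PCR amplification and Illumina NextSeq500 sequencing. Binding signal is the quotient of each hexamer's read frequency for a factor and its frequency for the tag-only sample.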

ELK1 = biological target: T2, ELK1 (Homo sapiens, UniProt P19419 1-428); settings: protein: recombinant; tags: N-terminal GST; dsDNA, one strand shown
T2 sequence: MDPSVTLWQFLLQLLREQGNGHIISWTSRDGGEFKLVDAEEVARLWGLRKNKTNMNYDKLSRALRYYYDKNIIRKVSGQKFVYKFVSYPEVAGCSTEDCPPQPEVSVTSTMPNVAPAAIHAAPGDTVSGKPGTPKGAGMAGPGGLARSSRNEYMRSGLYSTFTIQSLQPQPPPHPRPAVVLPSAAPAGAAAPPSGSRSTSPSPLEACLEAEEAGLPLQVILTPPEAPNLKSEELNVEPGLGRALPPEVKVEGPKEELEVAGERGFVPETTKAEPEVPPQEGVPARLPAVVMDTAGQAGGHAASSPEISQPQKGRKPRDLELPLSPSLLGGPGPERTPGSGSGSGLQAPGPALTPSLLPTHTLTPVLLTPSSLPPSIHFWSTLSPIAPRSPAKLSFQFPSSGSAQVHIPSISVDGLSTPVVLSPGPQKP
Outline: as §1

GABPA = biological target: T3, GABPA (Homo sapiens, UniProt Q06546 1-454); settings: protein: recombinant; tags: N-terminal GST; dsDNA, one strand shown
T3 sequence: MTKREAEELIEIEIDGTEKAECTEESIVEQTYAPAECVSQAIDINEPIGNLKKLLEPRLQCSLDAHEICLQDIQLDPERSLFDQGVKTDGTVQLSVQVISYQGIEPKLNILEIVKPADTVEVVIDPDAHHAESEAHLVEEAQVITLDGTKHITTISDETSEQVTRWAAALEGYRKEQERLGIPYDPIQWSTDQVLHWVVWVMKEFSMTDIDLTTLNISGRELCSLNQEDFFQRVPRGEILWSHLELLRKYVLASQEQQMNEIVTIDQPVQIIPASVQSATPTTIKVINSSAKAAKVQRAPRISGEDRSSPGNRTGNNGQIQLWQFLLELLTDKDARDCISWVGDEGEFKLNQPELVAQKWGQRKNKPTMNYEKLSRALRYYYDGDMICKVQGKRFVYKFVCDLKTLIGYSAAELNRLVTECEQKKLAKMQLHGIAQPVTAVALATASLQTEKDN
Outline: as §1

ERG = biological target: T4, ERG (Homo sapiens, UniProt P11308 1-479); settings: protein: recombinant; tags: N-terminal GST; dsDNA, one strand shown
T4 sequence: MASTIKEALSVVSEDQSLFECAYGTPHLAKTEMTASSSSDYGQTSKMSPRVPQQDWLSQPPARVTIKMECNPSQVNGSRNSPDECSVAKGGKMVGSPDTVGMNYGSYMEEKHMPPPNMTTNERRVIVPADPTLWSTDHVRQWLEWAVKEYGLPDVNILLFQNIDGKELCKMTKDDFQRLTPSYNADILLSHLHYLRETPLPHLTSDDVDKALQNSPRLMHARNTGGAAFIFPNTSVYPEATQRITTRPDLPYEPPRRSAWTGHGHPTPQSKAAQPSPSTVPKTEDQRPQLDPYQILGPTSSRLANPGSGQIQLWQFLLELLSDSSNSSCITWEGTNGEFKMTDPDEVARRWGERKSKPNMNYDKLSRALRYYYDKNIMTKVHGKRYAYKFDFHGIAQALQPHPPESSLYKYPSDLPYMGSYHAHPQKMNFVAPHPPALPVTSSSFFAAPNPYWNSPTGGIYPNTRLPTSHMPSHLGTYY
Outline: as §1

ELF1 = ELF1 (Homo sapiens, UniProt P32519 1-619); settings: protein: recombinant; tags: N-terminal GST; dsDNA, one strand shown
Sequence of ELF1 (P32519 whole entry): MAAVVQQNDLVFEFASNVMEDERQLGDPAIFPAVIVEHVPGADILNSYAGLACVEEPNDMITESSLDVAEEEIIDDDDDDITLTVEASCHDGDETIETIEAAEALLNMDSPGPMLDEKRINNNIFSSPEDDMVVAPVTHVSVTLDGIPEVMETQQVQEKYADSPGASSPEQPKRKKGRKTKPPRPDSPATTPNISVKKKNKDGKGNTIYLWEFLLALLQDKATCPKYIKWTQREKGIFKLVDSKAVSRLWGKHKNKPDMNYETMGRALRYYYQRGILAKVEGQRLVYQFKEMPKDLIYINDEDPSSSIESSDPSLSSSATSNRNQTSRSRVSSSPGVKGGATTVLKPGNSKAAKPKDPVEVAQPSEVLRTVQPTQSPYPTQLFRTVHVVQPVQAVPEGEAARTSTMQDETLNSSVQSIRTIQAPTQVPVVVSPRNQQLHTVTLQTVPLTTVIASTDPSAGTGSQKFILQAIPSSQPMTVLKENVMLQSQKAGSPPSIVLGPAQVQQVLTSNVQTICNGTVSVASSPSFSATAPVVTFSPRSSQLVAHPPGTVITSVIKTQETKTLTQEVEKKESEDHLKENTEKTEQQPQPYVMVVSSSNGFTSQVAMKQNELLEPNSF
Outline: as §1

EHF = biological target: T5, EHF (Homo sapiens, UniProt Q9NZC4 1-300); settings: protein: recombinant; tags: N-terminal GST; dsDNA, one strand shown
T5 sequence: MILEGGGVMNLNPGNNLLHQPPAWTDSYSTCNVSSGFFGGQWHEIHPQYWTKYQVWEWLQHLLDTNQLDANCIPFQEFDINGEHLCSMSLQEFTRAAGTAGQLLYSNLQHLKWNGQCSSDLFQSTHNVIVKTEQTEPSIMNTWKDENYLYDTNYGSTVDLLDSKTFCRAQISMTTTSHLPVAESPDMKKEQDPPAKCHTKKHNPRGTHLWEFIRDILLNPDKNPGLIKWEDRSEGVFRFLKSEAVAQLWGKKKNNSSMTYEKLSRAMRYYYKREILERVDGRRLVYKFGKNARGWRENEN
Outline: as §1

SPI1 = SPI1 (Homo sapiens, UniProt P17947 1-270); settings: protein: recombinant; tags: N-terminal GST; dsDNA, one strand shown
Outline: as §1

SPIB = SPIB (Homo sapiens, UniProt Q01892 1-262); settings: protein: recombinant; tags: N-terminal GST; dsDNA, one strand shown
Sequence of SPIB (Q01892 whole entry): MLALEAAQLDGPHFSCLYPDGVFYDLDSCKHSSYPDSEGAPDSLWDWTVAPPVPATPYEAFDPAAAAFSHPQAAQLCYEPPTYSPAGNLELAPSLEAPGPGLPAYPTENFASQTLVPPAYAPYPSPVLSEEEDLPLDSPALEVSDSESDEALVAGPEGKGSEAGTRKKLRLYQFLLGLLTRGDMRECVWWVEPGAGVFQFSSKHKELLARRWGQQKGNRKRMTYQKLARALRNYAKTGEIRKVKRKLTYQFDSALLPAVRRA
Outline: as §1

ELK3 = biological target: T6, ELK3 (Homo sapiens, UniProt P41970 1-407); settings: protein: recombinant; tags: N-terminal GST; dsDNA, one strand shown
T6 sequence: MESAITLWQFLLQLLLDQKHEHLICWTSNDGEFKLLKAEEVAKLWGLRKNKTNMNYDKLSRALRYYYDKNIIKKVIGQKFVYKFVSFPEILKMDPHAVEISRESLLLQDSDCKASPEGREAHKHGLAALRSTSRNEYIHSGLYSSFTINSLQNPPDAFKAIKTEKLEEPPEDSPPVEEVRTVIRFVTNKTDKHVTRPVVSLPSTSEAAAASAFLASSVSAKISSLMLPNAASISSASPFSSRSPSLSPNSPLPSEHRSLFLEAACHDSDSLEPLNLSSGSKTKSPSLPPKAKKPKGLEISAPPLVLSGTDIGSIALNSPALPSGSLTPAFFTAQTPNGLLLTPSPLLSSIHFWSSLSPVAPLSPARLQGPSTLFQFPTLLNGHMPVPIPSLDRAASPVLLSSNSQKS
Outline: as §1

FEV = biological target: T7, FEV (Homo sapiens, UniProt Q99581 1-238); settings: protein: recombinant; tags: N-terminal GST; dsDNA, one strand shown
T7 sequence: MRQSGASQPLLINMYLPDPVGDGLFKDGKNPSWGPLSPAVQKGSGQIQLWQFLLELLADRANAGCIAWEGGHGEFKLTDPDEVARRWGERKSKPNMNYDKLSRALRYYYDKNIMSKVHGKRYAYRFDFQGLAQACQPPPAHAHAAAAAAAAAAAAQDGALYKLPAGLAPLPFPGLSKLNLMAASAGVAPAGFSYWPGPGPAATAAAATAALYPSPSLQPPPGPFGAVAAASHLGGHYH
Outline: as §1

ETV5 = ETV5 (Homo sapiens, UniProt P41161 1-510); settings: protein: recombinant; tags: N-terminal GST; dsDNA, one strand shown
Sequence of ETV5 (P41161 whole entry): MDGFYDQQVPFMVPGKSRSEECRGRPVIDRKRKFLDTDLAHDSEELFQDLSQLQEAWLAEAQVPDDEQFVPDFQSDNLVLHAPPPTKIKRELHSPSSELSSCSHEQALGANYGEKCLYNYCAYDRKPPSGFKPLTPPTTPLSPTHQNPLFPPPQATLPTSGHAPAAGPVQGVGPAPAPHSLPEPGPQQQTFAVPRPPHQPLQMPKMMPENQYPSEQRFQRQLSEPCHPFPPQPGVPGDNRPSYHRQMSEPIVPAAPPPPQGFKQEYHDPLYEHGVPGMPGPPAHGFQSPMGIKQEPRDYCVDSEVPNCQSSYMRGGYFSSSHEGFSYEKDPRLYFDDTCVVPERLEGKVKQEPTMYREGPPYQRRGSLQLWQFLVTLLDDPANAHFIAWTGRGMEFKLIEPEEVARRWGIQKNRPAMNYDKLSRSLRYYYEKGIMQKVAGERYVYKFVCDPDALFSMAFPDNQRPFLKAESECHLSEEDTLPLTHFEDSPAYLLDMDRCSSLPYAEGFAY
Outline: as §1

HSF1 = HSF1 (Homo sapiens, UniProt Q00613 1-529); settings: protein: recombinant; tags: N-terminal GST; chain copies: 3; dsDNA, one strand shown
Sequence of HSF1 (Q00613 whole entry): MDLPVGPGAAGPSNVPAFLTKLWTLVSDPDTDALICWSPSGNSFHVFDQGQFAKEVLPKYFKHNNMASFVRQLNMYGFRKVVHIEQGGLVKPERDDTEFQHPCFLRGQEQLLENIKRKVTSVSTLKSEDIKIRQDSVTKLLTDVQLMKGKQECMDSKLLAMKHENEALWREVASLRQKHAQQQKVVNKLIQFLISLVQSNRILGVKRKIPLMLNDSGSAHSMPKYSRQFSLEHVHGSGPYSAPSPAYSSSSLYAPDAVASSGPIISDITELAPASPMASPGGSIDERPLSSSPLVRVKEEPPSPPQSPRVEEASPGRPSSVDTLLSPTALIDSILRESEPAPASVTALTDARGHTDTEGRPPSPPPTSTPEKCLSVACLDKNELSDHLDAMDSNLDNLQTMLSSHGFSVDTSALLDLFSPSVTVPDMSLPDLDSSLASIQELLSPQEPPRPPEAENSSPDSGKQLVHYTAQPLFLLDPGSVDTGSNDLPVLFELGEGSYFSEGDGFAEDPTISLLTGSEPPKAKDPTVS
Outline: as §1

SPIC = biological target: T8, SPIC (Homo sapiens, UniProt Q8N5J4 1-248); settings: protein: recombinant; tags: N-terminal GST; dsDNA, one strand shown
T8 sequence: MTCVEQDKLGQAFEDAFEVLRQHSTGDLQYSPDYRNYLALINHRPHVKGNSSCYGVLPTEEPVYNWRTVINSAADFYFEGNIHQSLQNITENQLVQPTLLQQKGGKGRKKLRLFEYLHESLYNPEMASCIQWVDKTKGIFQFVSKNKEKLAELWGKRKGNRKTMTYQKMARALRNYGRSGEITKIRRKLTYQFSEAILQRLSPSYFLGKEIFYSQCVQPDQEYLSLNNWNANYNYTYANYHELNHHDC
Outline: as §1

ELF4 = ELF4 (Homo sapiens, UniProt Q99607 1-663); settings: protein: recombinant; tags: N-terminal GST; dsDNA, one strand shown
Sequence of ELF4 (Q99607 whole entry): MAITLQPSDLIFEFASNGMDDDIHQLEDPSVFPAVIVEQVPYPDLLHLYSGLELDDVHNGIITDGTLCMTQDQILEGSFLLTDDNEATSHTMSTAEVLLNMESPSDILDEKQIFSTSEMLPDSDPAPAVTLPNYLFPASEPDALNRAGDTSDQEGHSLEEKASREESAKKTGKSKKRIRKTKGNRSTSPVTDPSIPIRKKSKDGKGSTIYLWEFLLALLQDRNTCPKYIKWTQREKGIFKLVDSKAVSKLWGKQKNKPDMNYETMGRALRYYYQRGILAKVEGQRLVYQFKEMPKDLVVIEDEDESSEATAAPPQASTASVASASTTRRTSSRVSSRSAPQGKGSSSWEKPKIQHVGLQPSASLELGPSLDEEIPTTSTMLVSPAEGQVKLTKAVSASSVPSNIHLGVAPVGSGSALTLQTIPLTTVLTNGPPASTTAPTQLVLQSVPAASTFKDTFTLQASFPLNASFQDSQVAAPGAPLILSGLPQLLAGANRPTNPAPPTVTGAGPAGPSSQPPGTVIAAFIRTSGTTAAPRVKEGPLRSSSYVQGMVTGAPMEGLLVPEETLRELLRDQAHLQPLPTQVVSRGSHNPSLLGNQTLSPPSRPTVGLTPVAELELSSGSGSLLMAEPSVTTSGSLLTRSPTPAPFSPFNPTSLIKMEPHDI
Outline: as §1

ELK4 = biological target: T9, ELK4 (Homo sapiens, UniProt P28324-2 1-405); settings: protein: recombinant; tags: N-terminal GST; dsDNA, one strand shown
T9 sequence: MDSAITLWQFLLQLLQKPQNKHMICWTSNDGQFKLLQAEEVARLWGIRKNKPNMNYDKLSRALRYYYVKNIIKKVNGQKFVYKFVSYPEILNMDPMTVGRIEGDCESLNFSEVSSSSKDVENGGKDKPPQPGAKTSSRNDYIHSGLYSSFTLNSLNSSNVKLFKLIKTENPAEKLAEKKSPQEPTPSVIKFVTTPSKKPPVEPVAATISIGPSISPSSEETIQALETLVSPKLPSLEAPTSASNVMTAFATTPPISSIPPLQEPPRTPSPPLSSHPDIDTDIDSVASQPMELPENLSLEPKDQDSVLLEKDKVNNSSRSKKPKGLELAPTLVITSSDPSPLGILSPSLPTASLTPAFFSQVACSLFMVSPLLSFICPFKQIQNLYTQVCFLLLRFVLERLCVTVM
Outline: as §1

ETV2 = biological target: T10, ETV2 (Homo sapiens, UniProt O00321 1-342); settings: protein: recombinant; tags: N-terminal GST; dsDNA, one strand shown
T10 sequence: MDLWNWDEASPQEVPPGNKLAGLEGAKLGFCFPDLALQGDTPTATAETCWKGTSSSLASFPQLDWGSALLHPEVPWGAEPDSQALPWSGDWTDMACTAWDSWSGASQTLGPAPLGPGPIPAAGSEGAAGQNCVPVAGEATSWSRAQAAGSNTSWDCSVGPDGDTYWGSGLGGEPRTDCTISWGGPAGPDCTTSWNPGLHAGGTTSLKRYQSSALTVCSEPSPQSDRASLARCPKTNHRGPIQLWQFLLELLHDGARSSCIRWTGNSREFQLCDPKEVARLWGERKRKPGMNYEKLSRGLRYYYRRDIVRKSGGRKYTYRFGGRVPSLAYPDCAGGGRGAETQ
Outline: as §1

ELF3 = biological target: T11, ELF3 (Homo sapiens, UniProt P78545 1-371); settings: protein: recombinant; tags: N-terminal GST; dsDNA, one strand shown
T11 sequence: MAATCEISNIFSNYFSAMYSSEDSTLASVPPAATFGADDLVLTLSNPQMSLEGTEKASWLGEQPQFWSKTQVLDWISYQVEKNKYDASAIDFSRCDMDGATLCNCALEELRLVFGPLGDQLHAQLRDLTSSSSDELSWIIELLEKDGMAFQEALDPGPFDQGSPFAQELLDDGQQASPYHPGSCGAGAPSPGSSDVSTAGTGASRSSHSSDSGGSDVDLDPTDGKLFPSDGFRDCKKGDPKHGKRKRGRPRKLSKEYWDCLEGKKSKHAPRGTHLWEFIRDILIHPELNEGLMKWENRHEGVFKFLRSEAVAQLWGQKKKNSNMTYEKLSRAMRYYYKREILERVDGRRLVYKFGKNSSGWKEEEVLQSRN
Outline: as §1

CRX = CRX (Homo sapiens, UniProt O43186 1-299); settings: protein: recombinant; tags: N-terminal GST; dsDNA, one strand shown
Sequence of CRX (O43186 whole entry): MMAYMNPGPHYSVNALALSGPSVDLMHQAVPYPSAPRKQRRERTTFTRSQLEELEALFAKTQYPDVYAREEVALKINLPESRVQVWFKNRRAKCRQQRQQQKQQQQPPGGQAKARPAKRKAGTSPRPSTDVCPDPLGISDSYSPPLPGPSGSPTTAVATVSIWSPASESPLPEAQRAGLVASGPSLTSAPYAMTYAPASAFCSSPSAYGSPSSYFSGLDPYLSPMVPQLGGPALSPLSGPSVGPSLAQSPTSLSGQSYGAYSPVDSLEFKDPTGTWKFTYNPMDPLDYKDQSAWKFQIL
Outline: as §1

ETV1 = ETV1 (Homo sapiens, UniProt P50549 1-477); settings: protein: recombinant; tags: N-terminal GST; dsDNA, one strand shown
Sequence of ETV1 (P50549 whole entry): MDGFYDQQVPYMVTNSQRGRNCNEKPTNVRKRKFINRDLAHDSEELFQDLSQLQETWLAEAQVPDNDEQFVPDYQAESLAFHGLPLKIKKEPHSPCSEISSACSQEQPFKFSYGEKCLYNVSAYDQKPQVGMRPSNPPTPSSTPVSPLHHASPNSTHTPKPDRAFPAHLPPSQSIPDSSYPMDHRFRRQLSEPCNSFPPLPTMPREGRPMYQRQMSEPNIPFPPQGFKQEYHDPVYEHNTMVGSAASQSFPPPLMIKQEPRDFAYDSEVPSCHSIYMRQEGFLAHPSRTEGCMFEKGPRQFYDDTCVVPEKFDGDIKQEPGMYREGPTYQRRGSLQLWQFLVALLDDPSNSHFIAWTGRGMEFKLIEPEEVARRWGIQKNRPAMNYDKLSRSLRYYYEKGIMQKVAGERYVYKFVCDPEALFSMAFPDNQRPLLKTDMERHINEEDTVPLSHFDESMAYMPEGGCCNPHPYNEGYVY
Outline: as §1

AAGTCC
binding signal (FLI1): 1.21 fold enrichment (6-mer frequency, TF over GST control)
binding signal (ELK1): 1.31 fold enrichment (6-mer frequency, TF over GST control)
binding signal (GABPA): 1.18 fold enrichment (6-mer frequency, TF over GST control)
binding signal (ERG): 1.35 fold enrichment (6-mer frequency, TF over GST control)
binding signal (ELF1): 1.23 fold enrichment (6-mer frequency, TF over GST control)
binding signal (EHF): 1.27 fold enrichment (6-mer frequency, TF over GST control)
binding signal (SPI1): 1.36 fold enrichment (6-mer frequency, TF over GST control)
binding signal (SPIB): 1.28 fold enrichment (6-mer frequency, TF over GST control)
binding signal (ELK3): 1.27 fold enrichment (6-mer frequency, TF over GST control)
binding signal (FEV): 1.34 fold enrichment (6-mer frequency, TF over GST control)
binding signal (ETV5): 1.28 fold enrichment (6-mer frequency, TF over GST control)
binding signal (HSF1): 1.08 fold enrichment (6-mer frequency, TF over GST control)
binding signal (SPIC): 1.3 fold enrichment (6-mer frequency, TF over GST control)
binding signal (ELF4): 1.19 fold enrichment (6-mer frequency, TF over GST control)
binding signal (ELK4): 1.25 fold enrichment (6-mer frequency, TF over GST control)
binding signal (ETV2): 1.19 fold enrichment (6-mer frequency, TF over GST control)
binding signal (ELF3): 1.3 fold enrichment (6-mer frequency, TF over GST control)
binding signal (CRX): 1.19 fold enrichment (6-mer frequency, TF over GST control)
binding signal (ETV1): 1.26 fold enrichment (6-mer frequency, TF over GST control)

— PMC7862700, “An all-to-all approach to the identification of sequence-specific readers for epigenetic DNA modifications on cytosine”
